From PubChem
12-LOX inh: Primary qHTS assay for inhibitors of human arachidonate 12S-lipoxygenase (ALOX12): Round 2; Polyunsaturated fatty acid lipoxygenase ALOX12 (Homo sapiens), P18054; purified 12hLO, xylenol orange hydroperoxide absorbance; Potency, µM (doses to about 108 µM), for inactives: at the highest dose activity change, negative = inhibition, usual class: inhibitors; actives 1.1% (n = 580,000); AID 1671190, 2021; further: potency means the concentration at half of the fitted maximal effect; on the % scale 0 is the no-effect control and ±100 the full control effect
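Purified human 12hLO (150 nM final) in 25 mM Hepes, 0.01% Triton X-100, pH 7.0 was preincubated 15 min at room temperature with compound. Then 40 uM arachidonic acid was added, 30 min. Hydroperoxide was read by Fe-XO absorbance ratio 573/405 nm.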
Vif-APOBEC3G blk: qHTS for Inhibitors of Vif-A3G Interactions: qHTS. DNA dC->dU-editing enzyme APOBEC-3G (Homo sapiens), Q9HC16. HeLa A3G-eYFP + Vif (tagged APOBEC3G with the HIV-1 protein that degrades it), YFP fluorescence, overnight. Potency, µM (series often up to 46.1 µM), inactives show top-dose activity, negative = active, most hits filed as inhibitors. actives 0.076% (n = 410,000); further: potency means the concentration at half of the fitted maximal effect; on the % scale 0 is the no-effect control and ±100 the full control effect; nearly all actives have a fitted effect of over 60% in size
Target sequence (Q9HC16 whole entry, looked up): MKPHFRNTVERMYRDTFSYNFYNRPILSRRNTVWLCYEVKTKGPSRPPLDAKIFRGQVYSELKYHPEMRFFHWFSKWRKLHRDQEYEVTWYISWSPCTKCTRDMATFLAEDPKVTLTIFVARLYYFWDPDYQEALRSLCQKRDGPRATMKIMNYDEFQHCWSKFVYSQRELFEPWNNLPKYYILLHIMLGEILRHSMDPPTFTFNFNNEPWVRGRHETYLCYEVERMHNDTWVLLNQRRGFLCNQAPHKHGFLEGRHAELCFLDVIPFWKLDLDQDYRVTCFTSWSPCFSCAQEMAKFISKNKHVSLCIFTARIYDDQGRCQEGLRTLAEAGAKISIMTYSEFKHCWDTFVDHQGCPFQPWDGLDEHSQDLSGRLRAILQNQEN
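Read-out is eYFP fluorescence (Ex 488/Em 500-530) from Vif-expressing HeLa A3G-eYFP cells; more signal means A3G escaped Vif-mediated degradation. Cells plated overnight, compound pinned in, incubated overnight at 37 deg C.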
Glioma ERSR ind: qHTS for Inducers of the Endoplasmic Reticulum Stress Response (ERSR) in Human Glioma: qHTS; actives 0.02% (n = 420,000); AID 602332, 2012; U87-MG GRP78 promoter luciferase reporter, 16 h; Potency, µM, without a hit: top-dose activation, hits mostly activators; further: potency means the concentration at half of the fitted maximal effect; series mostly up to about 76 µM; % of control where 0% means no effect; nearly all actives have a fitted effect of over 35% in size
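ERSR induction read as luciferase luminescence (Bright-Glo, 10 min at room temperature) in stably transfected human U87-MG glioma cells exposed to compounds for 16 h, using GRP78 as sensor.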
TRPML1 inh: qHTS for Inhibitors of the Human Mucolipin Transient Receptor Potential 1 (TRPML1). Mucolipin-1 (Homo sapiens), Q9GZU1. TRPML1-inducible cells, Ca2+ dye fluorescence, FDSS; stronger effect = lower value; inhibition of EC80 agonist-evoked calcium signal. activity change, negative = inhibition, % (concentration not given with the values). actives 0.02% (n = 390,000); in the data active means activity change below about -50%; inconclusive means between about -30% and that limit;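 further: stimulus is agonist 54-4 at its EC80 concentration; on the % scale 0 is the no-effect control and ±100 the full control effect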
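Calcium fluorescence in TRPML1-DL cells induced overnight with Tet: a 110 s read after compound pin addition, then a 110 s antagonist read after challenge with 54-4 at 4 uM final (EC80).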
Vif-APOBEC3F blk: qHTS for Inhibitors of Vif-A3F Interactions: qHTS | Potency, µM (titrated, usually from 46.1 µM), inactives show top-dose activity, negative = active | actives 0.2% (n = 390,000) | HeLa A3F-eYFP + Vif (tagged APOBEC3F with the HIV-1 protein that degrades it), YFP fluorescence increase; further: potency means the concentration at half of the fitted maximal effect; % of control where 0% means no effect; nearly all actives have a fitted effect of over 65% in size
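HeLa cells stably expressing Vif plus C-terminally eYFP-tagged A3F were seeded, incubated overnight at 37 deg C, dosed with compound, incubated overnight again at 37 deg C. Yellow fluorescence (Ex 488/Em 500-530) reported blocked Vif-mediated A3F-eYFP degradation.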
TRPML1 agonist: qHTS for Agonists of the Human Mucolipin Transient Receptor Potential 1 (TRPML1) | TRPML1-expressing cells, Ca2+ dye fluorescence, FDSS | Mucolipin-1 (Homo sapiens), Q9GZU1 | activation, % (no concentration beside the values) | actives 0.12% (n = 410,000); in the data active means activation above about 50%; inconclusive means mostly about 30% to 49%; further: 0% is about no effect
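Cells: TRPML1-DL, 1X Tet inducer, ~16 h at 37 degrees C/5% CO2. Dye: ABD Ca8 no-wash + quencher, 45-90 min RT. Read: 10 s baseline, compound add, 110 s agonist phase; 54-4 EC80 (4uM final), 110 s antagonist phase.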
An asterisk follows results filed as active; u = inconclusive; x = not tested or not shown; [ ] = dose if it differs, or a comment. Sampled rows, rich in hits. Any-hit rate of the full collection: about 1.3%. Unless noted, the call rests on the fitted dose curve; in most records, active means well fitted curve in the direction sought with a large enough effect; inconclusive means small, poorly fitted or top-dose-only effect, or another doubt; inactive means no such curve, though single readings can be large; an effect the other way counts as inactive or inconclusive.

SMILES	12-LOX inh	Vif-APOBEC3G blk	Glioma ERSR ind	TRPML1 inh	Vif-APOBEC3F blk	TRPML1 agonist
CN=c1scc(-c2ccc([N+](=O)[O-])cc2)n1/N=C/c1ccco1	u	0.3%	-1.4%	32.2	0.7%	0.5
NC(=S)N/N=C/c1ccccc1[N+](=O)[O-]	35.5µM*	1.5%	-1.5%	6.5	13.8%	-0.3
Cn1c(=O)c2sccc2n(CC(=O)NCC2CCCO2)c1=O (stereo not drawn)	-19.2%	x	x	x	x	x
Cc1c(C(=O)Nc2cccc(F)c2)sc2nc(-c3cc4ccccc4oc3=O)[nH]c(=O)c12	u	-16.5%	-2.6%	-1.3	u	-0.1
O=C(c1ccc(F)cc1Cl)N1CCC(Cc2nc(-c3ccc(F)cc3)no2)CC1	18.3%	x	x	x	x	x
Cn1cc(/C=C2\SC(=O)N(c3ccc(O)cc3)C2=O)c2ccccc21	0.0%	-14.0%	3.9%	66.7	u	2.4
CC(=O)c1c(Nc2ccc(Cl)cc2)oc(C)cc1=O	-59.5%	x	x	x	x	x
Cc1ccc(N2C(=O)C(F)(F)C2c2ccccc2)cc1 (stereo not drawn)	-10.2%	5.6%	2.0%	-19.7	-7.7%	62.9*
CC1(C)Cc2ccccc2C2CC(O)C(=O)N21 (stereo not drawn)	u	u	-1.5%	17.6	25.1µM*	0.7
Cc1ccc(/C=N/Nc2nncc(-c3ccccc3)n2)o1	-5.9%	-5.5%	4.1%	13.3	-10.8%	0.5
O=C(O)Cn1ccc2cc(OCCc3cccc(-c4ccc(Cl)cc4)c3)cnc21	44.7µM*	x	x	x	x	x
C/C(=N\Nc1ccc(C(=O)O)cc1)c1ccc(Cl)s1	-7.5%	-6.6%	-9.2%	-16.6	7.2%	0.5
COc1ccc(C(=O)/C(=C/O)N=Nc2ccc(F)cc2)cc1	11.2µM*	-16.8%	-2.2%	-9.9	20.3%	-0.6
Cn1c2ccccc2c2ccc3c(c21)C(=O)C=CC3=O	u	-5.9%	-2.5%	-6.9	11.2µM*	1.2
CN(C)c1ccc(NC(=O)CCc2ncc(-c3ccc(Cl)cc3)o2)cc1	-19.7%	x	x	x	x	x
COc1ccc(NC(=O)c2sc3nc(-c4cccnc4)ccc3c2N)cc1	413.5%	-5.0%	-6.8%	8.1	u	3.2
Cc1[nH]c2ccccc2c1C1c2ccccc2C(=O)N1CCC(=O)NCCN(C)C (stereo not drawn)	11.7%	x	x	x	x	x
COc1ccc2c(c1)CC/C(=C/c1cc(OC)c(OC)c(OC)c1)C2=O	19.4%	-19.6%	1.5%	16.2	8.8%	1.2
O=C(C1=C(O)C(=O)N(CC2CCCO2)C1c1ccccc1Cl)c1ccco1 (stereo not drawn)	31.6µM*	-4.8%	-2.1%	-7.3	7.0%	0.0
O=C(c1ccco1)N1CCN(CCCCOc2cccc3ccccc23)CC1	44.7µM*	-0.4%	-6.2%	-8.8	-6.9%	1.4
Cc1ccn2c(-c3csc(NCc4ccccc4)n3)c(C)nc2c1	11.2µM*	-6.1%	-8.6%	-4.9	-1.2%	-0.1
O=C1/C(=C/c2cccc(O)c2)SC(=S)N1CC1CCCO1 (stereo not drawn)	-14.0%	-6.5%	6.1%	-6.7	5.7%	1.3
O=[N+]([O-])c1cccc(C=NNc2ccccc2)c1	44.7µM*	-8.4%	11.0%	9.6	-8.5%	1.0
COc1cc(/C=C2\SC(=S)N(NC(=O)c3cccc(O)c3)C2=O)ccc1O	0.0%	-14.9%	2.0%	-0.6	u	20.6
CC(C)C(=O)Nc1ccc(NC(=O)c2cccs2)cn1	44.7µM*	0.8%	2.6%	-13.0	-1.7%	1.9
